FLuc modulator – qHTS profiling assay for firefly luciferase inhibitor/activator using purifed enzyme and Km concentrations of substrates (counterscreen for miR-21 project); Luciferin 4-monooxygenase (Photinus pyralis), P08659; purified FLuc, Km substrates, luminescence inhibition; Potency, µM (doses to about 57.5 µM), inactives show top-dose activity change, negative = inhibition, usual class: inhibitors; hit rate 6.9% among 360,000; AID 588342, 2011;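 note: plate controls were vehicle for no effect and reference inhibitor for full effect; nearly all actives have a fitted effect of over 55% in size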
Target sequence (P08659 whole entry, looked up): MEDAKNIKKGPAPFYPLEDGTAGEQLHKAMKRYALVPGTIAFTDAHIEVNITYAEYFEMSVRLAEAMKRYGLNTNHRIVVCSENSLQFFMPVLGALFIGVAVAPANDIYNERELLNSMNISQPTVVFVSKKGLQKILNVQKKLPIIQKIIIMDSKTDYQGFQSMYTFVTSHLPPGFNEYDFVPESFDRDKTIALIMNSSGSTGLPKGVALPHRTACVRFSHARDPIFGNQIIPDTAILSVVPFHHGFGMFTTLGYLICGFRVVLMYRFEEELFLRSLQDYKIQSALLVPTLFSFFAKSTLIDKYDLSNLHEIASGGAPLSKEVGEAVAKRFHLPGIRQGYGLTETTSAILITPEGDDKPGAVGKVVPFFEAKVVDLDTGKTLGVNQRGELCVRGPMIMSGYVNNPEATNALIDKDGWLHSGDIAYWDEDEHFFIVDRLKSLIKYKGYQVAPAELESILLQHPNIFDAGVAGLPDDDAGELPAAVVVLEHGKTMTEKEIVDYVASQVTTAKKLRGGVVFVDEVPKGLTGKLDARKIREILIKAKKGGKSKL
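Biochemical qHTS of compounds, final roughly 60 µM downward over six points, against 10 nM purified firefly luciferase using Km concentrations of substrates (10 uM D-luciferin, 10 uM ATP) in Tris acetate pH 7.5 buffer; luminescence output.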
Rab9 prom act – qHTS Assay for Rab9 Promoter Activators; Huh7 Rab9 promoter-luciferase reporter, luminescence, 24 h; Potency, µM (top dose mostly 9.22 µM), for the others: top-dose activation, negative = inhibition, usual class: activators; hit rate 2.8% among 320,000; AID 485297, 2010; note: % of control where 0% means no effect; nearly all actives have a fitted effect of over 60% in size
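Stable Rab9-luc Huh7, 1500 cells/well, 2 h settle; cmpd in DMSO, 24 h, 37 °C/5% CO2; luciferase reagent 10 min RT; luminescence.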
NPC1 promoter act – qHTS Assay for NPC1 Promoter Activators | Huh7 NPC1 promoter luciferase reporter, 24 h | Potency, µM (series often up to 9.22 µM), inactives show top-dose activation, hits mostly activators | hit rate 2.4% among 320,000 | AID 485313, 2010; note: % of control where 0% means no effect; nearly all actives have a fitted effect of over 60% in size
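Quantitative HTS used a cell-based reporter: Huh7 cells stably bearing the NPC1 promoter upstream of luciferase were treated with compounds for 24 h, and promoter activation was read as luminescence.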
ELG1 genotox – qHTS screen for small molecules that induce genotoxicity in human embryonic kidney (HEK293T) cells expressing luciferase-tagged ELG1; hit rate 1.3% among 330,000; HEK293T ELG1-luciferase reporter, luminescence, 16 h; Potency, µM (titrated, usually from 46 µM), without a hit: top-dose activity change, positive = activation, hits mostly activators; note: % of control where 0% means no effect; nearly all actives have a fitted effect of over 60% in size
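Cells (2,000/well) expressing the ELG1-luciferase fusion are dosed by pin tool and kept 16 hr at 37 °C, 5% CO2. Signal comes from ONE-Glo luciferase reagent after 30 min at room temperature.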
SMN2 splice up – qHTS Assay for Enhancers of SMN2 Splice Variant Expression. HEK293 SMN2-luciferase splicing reporter, luminescence, 30-36 h. Potency, µM (highest dose often 46.1 µM), without a hit: at the top dose activity change, positive = activation, actives largely listed as activators. hit rate 2.8% among 210,000. AID 1458, 2008; note: % of control where 0% means no effect; nearly all actives have a fitted effect of over 55% in size
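HEK293 cells carry an SMN2 minigene-luciferase reporter in which exon 7 inclusion puts luciferase in frame. Cells were seeded at 2000 cells/well, attached for 10-12 hours, then exposed to compounds for 30-36 hours at 37C before ONE-Glo luminescence.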
An asterisk follows results filed as active; [ ] = remark or other dose. Only some compounds are listed: those with a hit (about 7.5% of all), similar ones and a draw of the others. Calls come from the whole dose curve; as a rule, active = well fitted curve in the direction sought with a large enough effect; inconclusive = small, poorly fitted or top-dose-only effect, or another doubt; inactive = no such curve, though single readings can be large; an effect the other way counts as inactive or inconclusive. Potency is the fitted concentration of half-maximal effect.

What do the screens show for `O=C(CSc1cn(CC(=O)N2CCCCC2)c2ccccc12)NCc1ccc(F)cc1`?
FLuc modulator: -9.7%

What do the screens show for `CC1=NOC(=O)/C1=C\c1ccc(-c2ccc(Br)cc2)o1`?
FLuc modulator: 8.49µM*; Rab9 prom act: -2.6%; NPC1 promoter act: -11.2%; ELG1 genotox: -3.1%; SMN2 splice up: -41.3%

What do the screens show for `COc1cc(C2SCCCCCCCCCCSC(c3ccc(O)c(OC)c3)SCCCCCCCCCCS2)ccc1O` (stereo unspecified)?
SMN2 splice up: -4.1%[9.22 µM]

Results for Cc1csc2nc(COC(=O)c3ccccc3NC(=O)c3ccc(C(C)(C)C)cc3)cc(=O)n12 ?
FLuc modulator: 2.69µM*

Results for COc1ccc(C(C(=O)NC(C)(C)C)N(C(=O)CCC(=O)Nc2cc(C)on2)c2cccc(F)c2)cc1 (stereo unspecified) ?
FLuc modulator: -0.5%; Rab9 prom act: -2.6%; NPC1 promoter act: -5.0%; ELG1 genotox: 5.1%

How did CCOC(=O)c1csc(-c2ccc(OC)c(OC)c2)n1 do in these assays?
FLuc modulator: inconclusive; Rab9 prom act: 0.2%; NPC1 promoter act: -0.9%; ELG1 genotox: -1.0%; SMN2 splice up: -5.1%

Results for O=C(/C=C/c1cccs1)NC(=S)Nc1ccccc1 ?
FLuc modulator: 26.9µM*; Rab9 prom act: inconclusive; NPC1 promoter act: 18.7%; ELG1 genotox: 1.1%; SMN2 splice up: 15.2%

What do the screens show for `C/C(=N\NC(=O)c1nc2ccccn2c1C)c1cc2ccccc2o1`?
FLuc modulator: -3.5%; Rab9 prom act: 3.1%; NPC1 promoter act: -1.6%; ELG1 genotox: -6.5%; SMN2 splice up: 10.5%

What do the screens show for `Cc1ccc(/C=N/NC(=O)c2cccc(NC(=O)c3ccccc3Cl)c2)o1`?
FLuc modulator: 16.9µM*; Rab9 prom act: -1.9%; NPC1 promoter act: -1.7%; ELG1 genotox: -3.6%

How did Cc1[nH]c(C)c(S(=O)(=O)Nc2cccc(Cl)c2C)c1C(=O)N1CCCC1 do in these assays?
FLuc modulator: 0.7%; Rab9 prom act: -1.4%; NPC1 promoter act: -5.4%; ELG1 genotox: -0.9%

How did CN1CCN(C(=S)c2ccc(-c3cccc([N+](=O)[O-])c3)o2)CC1 do in these assays?
FLuc modulator: 6.75µM*; Rab9 prom act: 2.24µM*; NPC1 promoter act: 2.24µM*; ELG1 genotox: 10.3µM*

How did CCOC(=O)C(CCC(C)=O)C(=O)c1ccccc1 (stereo unspecified) do in these assays?
FLuc modulator: 0.5%; Rab9 prom act: 1.3%; NPC1 promoter act: -2.1%; ELG1 genotox: 0.6%

Results for Cc1cccc(-c2noc(C3CC(=O)N(c4ccc5c(c4)OCCO5)C3)n2)c1 (stereo unspecified) ?
FLuc modulator: -0.2%

Results for COc1ccc(OC)c(-c2csc(NC(=O)c3ccc4c(c3)OCO4)n2)c1 ?
FLuc modulator: 4.78µM*; Rab9 prom act: 3.7%; NPC1 promoter act: 17.3%; ELG1 genotox: -2.9%; SMN2 splice up: inconclusive

What do the screens show for `NS(=O)(=O)c1ccc(Nc2nc(-c3ccc(O)cc3O)cs2)cc1`?
FLuc modulator: inconclusive; Rab9 prom act: -9.0%; NPC1 promoter act: -0.9%; ELG1 genotox: inconclusive; SMN2 splice up: 13.9%

What do the screens show for `O=C1/C(=C/c2cccc(F)c2)Oc2cc(O)ccc21`?
FLuc modulator: 10.7µM*; Rab9 prom act: 5.4%; NPC1 promoter act: 18.5%; ELG1 genotox: 1.2%

How did COc1cccc(NC(=O)C(=O)N/N=C(\C)CC(=O)Nc2ccc(NC(C)=O)cc2)c1 do in these assays?
FLuc modulator: 10.7µM*; Rab9 prom act: 12.1%; NPC1 promoter act: -1.9%; ELG1 genotox: inconclusive

What do the screens show for `O=C(c1cccs1)c1ccc(-c2cccs2)s1`?
FLuc modulator: 0.301µM*; Rab9 prom act: 0.501µM*; NPC1 promoter act: inconclusive; ELG1 genotox: inconclusive; SMN2 splice up: inconclusive

Results for CCCCCCC#Cc1ccc2c(c1)COc1c3ccccc3nn1-2 ?
FLuc modulator: inconclusive; Rab9 prom act: 0.891µM*; NPC1 promoter act: 0.794µM*; ELG1 genotox: 16.9%

Results for COc1cc(OC)cc(C(=O)Nc2cccc(C(C)=O)c2)c1 ?
FLuc modulator: inconclusive; Rab9 prom act: 18.3%; NPC1 promoter act: 14.6%; ELG1 genotox: inconclusive; SMN2 splice up: 9.9%

How did COc1cc(OC)cc(C(=O)Nc2ccc(-c3nc4ccccc4o3)cc2)c1 do in these assays?
FLuc modulator: -10.4%; Rab9 prom act: -1.9%; NPC1 promoter act: -2.8%; ELG1 genotox: -4.5%; SMN2 splice up: -13.3%

Results for COc1ccc(/C=C/C(=O)Nc2cccnc2Cl)cc1 ?
FLuc modulator: 5.36µM*; Rab9 prom act: 2.51µM*; NPC1 promoter act: 2µM*; ELG1 genotox: 9.2µM*

How did O=C(NC1CCN(Cc2ccc3ccccc3c2)CC1)c1ccccc1 do in these assays?
FLuc modulator: -2.2%; Rab9 prom act: -8.6%; NPC1 promoter act: -6.8%; ELG1 genotox: -8.8%

Results for CCc1ccc(C(=O)COC(=O)CNC(=O)C2CCCCC2)cc1 ?
FLuc modulator: 0.849µM*; Rab9 prom act: 24.9%; NPC1 promoter act: -1.1%; ELG1 genotox: 3.2%

What do the screens show for `O=C(NC1CCCC1)c1cc(-c2ccc(F)cc2)on1`?
FLuc modulator: 4.78µM*; Rab9 prom act: 1.78µM*; NPC1 promoter act: 1µM*; ELG1 genotox: 4.61µM*

What do the screens show for `Cc1ccc(C)c(NC(=O)NCc2ccccn2)c1`?
FLuc modulator: 1.3%; Rab9 prom act: -4.6%; NPC1 promoter act: -5.5%; ELG1 genotox: 0.5%

What do the screens show for `COc1ccc(-n2nc(C(=O)NCC(=O)N3CCCC3)c3ccccc3c2=O)cc1Cl`?
FLuc modulator: 8.49µM*; Rab9 prom act: 10.9%; NPC1 promoter act: -2.1%; ELG1 genotox: -5.4%

What do the screens show for `CC1CC(=O)c2cnc(Nc3ccccc3)nc2C1` (stereo unspecified)?
FLuc modulator: 9.53µM*; Rab9 prom act: 3.55µM*; NPC1 promoter act: 3.16µM*; ELG1 genotox: 5.8µM*; SMN2 splice up: 11.2µM*

How did CCCNC(=O)c1ccc(-c2nc3ccccc3s2)s1 do in these assays?
FLuc modulator: 0.338µM*; Rab9 prom act: 0.708µM*; NPC1 promoter act: inconclusive; ELG1 genotox: 0.206µM*; SMN2 splice up: 2.82µM*

Results for COc1ccc(C(=O)COc2ccccc2C#N)cc1 ?
FLuc modulator: inconclusive; Rab9 prom act: 3.16µM*; NPC1 promoter act: 2.82µM*; ELG1 genotox: inconclusive

What do the screens show for `CC1CC(=O)c2cnc(Nc3cccc(C(F)(F)F)c3)nc2C1` (stereo unspecified)?
FLuc modulator: inconclusive; Rab9 prom act: inconclusive; NPC1 promoter act: 18.6%; ELG1 genotox: 7.0%; SMN2 splice up: -0.4%
